Among the data in PubChem BioAssay AID1259354 (Paczesny and Yang Labs, IUPUI and University of Michigan, 2018) are inhibition values, retold here.

Where “and” joins values, the source holds several entries; their conditions need not be identical. Equal entries are not always repeated. In all, about 78,000 compounds went through this assay and about 1,800 (2.3%) were called active. Another 27% or so got no clear call; they are omitted. No stated cut-off is given here; in the data, active means inhibition above about 30%; inconclusive means mostly about 10% to 28%; inactive means weaker than that. The entries come from a sample that favours actives as a whole.

The target in the assay is Interleukin-1 receptor-like 1 (Homo sapiens) (UniProt Q01638). Nature of the assay: blocks human ST2 binding to IL-33, primary screen, biochemical, AlphaLISA (AID 1259354). The conditions noted are these: AlphaLISA ST2-Fc/biotin-IL-33 interaction, 1 h; at 17 µM, active compounds read high.
Sequence of Interleukin-1 receptor-like 1 (Homo sapiens) (Q01638 whole entry, looked up): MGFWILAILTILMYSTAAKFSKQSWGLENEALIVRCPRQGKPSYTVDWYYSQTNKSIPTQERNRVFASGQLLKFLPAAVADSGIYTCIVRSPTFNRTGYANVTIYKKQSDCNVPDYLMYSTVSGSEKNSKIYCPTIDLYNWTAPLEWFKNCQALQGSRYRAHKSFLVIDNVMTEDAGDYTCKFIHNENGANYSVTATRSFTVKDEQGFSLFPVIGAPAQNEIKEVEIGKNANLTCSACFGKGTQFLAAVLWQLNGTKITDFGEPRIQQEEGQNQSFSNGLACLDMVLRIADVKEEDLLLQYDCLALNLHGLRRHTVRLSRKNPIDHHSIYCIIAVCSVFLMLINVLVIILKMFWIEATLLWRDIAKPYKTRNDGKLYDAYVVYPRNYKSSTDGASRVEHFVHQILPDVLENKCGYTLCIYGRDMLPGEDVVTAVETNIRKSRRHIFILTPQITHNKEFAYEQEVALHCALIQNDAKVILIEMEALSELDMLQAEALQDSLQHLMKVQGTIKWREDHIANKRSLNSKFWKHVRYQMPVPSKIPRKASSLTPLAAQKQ
As for `Cc1ccc(-n2c(SCC(=O)Nc3ccccc3C(F)(F)F)nc3c(c2=O)SCC3)cc1`, the inhibition entry is “inactive”.

On to `O=C(NC1CCCCCCC1)c1cccs1`, for which the inhibition result was “inactive”.

With `O=C(Nc1nc2c(cc3c4c(cccc42)CC3)s1)c1ccc(S(=O)(=O)N2CCOCC2)cc1`, the inhibition entry was “inactive”.

Regarding `CCOc1ccc(S(=O)(=O)N=C2C=C(Nc3ccc(C)cc3)C(=O)c3ccccc32)cc1`, the inhibition is 91% (active).

Take `COc1cccc(C(=O)Nc2sc3c(c2C(N)=O)CCCCCC3)c1`: the inhibition entry was “inactive”.

In the case of `CN(C)c1ccc(/C=C2\N=C(c3cccc(I)c3)OC2=O)cc1`, the inhibition result is “inactive”.

As for `Cc1nc(-c2cccc(NC(=O)C3CCN(c4ccccc4)C3=O)c2)no1` (stereo not drawn), the inhibition was 37% (active).

For `CN(C)C(=O)c1ccc(S(=O)(=O)NC2CCCCCC2)s1`, the inhibition entry is “inactive”.

As to `Cc1ccc(NC(=O)CNCCOc2ccccc2)c(C)c1`, the inhibition entry was “inactive”.

As to `CN(Cc1ncc[nH]1)C(=O)C1CCN(Cc2ccco2)CC1`, the inhibition result was “inactive”.

For the compound `CC(=O)C1=C(C)OC(N)=C(C#N)C1c1ccccc1` (stereo not drawn), the inhibition result was “inactive”.

Consider `CC(C)CN(CC(C)C)S(=O)(=O)c1ccc(C(=O)Nc2sc3c(c2C#N)CCC3)cc1`, for which the inhibition entry is “inactive”.

As for `COc1ccc(-c2cnc(N)cn2)cc1C`, the inhibition result was “inactive”.

Take `COc1ccccc1NC(NC(=O)c1cccc(Cl)c1)C(Cl)(Cl)Cl` (stereo not drawn): the inhibition result was “inactive”.

In the case of `CC(C)c1ccc(CNCCCN(C)C)cc1`, the inhibition entry was “inactive”.

For `Cc1cc(NC(=O)C(NS(=O)(=O)c2cccs2)C(C)C)ccc1Br` (stereo not drawn), the inhibition result is “inactive”.

In the case of `CSc1ccccc1NC(=O)c1cc(-c2ccc(Br)cc2)on1`, the inhibition entry was “inactive”.

With `O=C(CN1C(=O)CC(c2ccccc2)=Nc2ccccc21)Nc1ccc(Cl)cc1`, the inhibition entry is “inactive”.

For `CN1C(N)=NC(=O)/C1=C/c1cc(Br)c(O)c(Br)c1`, the inhibition entry is “inactive”.

As to `CCCCNC(=O)CNC(=O)Cn1ccc2ccccc2c1=O`, the inhibition result is “inactive”.

As to `Nc1ccc(Oc2ccc(Cl)cc2)cc1`, the inhibition was 37% (active).

Consider `OCCNc1c(F)c(F)nc(N2CCOCC2)c1F`, for which the inhibition entry is “inactive”.

In the case of `CSCCNC(=O)CC1C(=O)NCCN1Cc1ccccc1` (stereo not drawn), the inhibition entry is “inactive”.

Consider `CCCCN(CC)S(=O)(=O)c1ccc2[nH]c(=O)cc(C(=O)NC3CCCCC3C)c2c1` (stereo not drawn), for which the inhibition result is “inactive”.

For `COc1ccc(/C=C2\SC(=O)N(c3ccc(C)cc3)C2=O)cc1`, the inhibition entry is “inactive”.

For `CCc1ccc(S(=O)(=O)N=C2C=C(Br)C(=O)c3ccccc32)cc1`, the inhibition is 36% (active).

For the compound `Fc1ccccc1CSc1nnc2c(n1)OC(c1cccnc1)Nc1ccccc1-2` (stereo not drawn), the inhibition entry was “inactive”.

As to `O=S(=O)(NCc1ccccc1)N1CCc2[nH]nc(C3CCC3)c2C1`, the inhibition entry was “inactive”.

For `CCOc1ccc(-c2cc(C)n3nc(C(=O)OC)cc3n2)cc1`, the inhibition result was “inactive”.

On to `Cc1cc(C)c(C#N)c(SCC(=O)c2ccc3c(c2)OCO3)n1`, for which the inhibition entry is “inactive”.

For the compound `O=C(Nc1ncnc2sc3c(c12)CCCC3)c1ccccc1`, the inhibition entry was “inactive”.

Turning to `CC1=NN(Cc2ccccc2)C(=O)/C1=C/c1ccc(N(C)C)cc1`, the inhibition was 44% (active).

As to `O=[N+]([O-])c1ccc(CN2CCN(Cc3ccccc3)CC2)s1`, the inhibition result was “inactive”.

For the compound `CN1CCN(C(=O)c2ccnc(-c3cc(N)nc4[nH]ccc34)c2)CC1`, the inhibition was 30% (active).

As for `COc1ccc(N=Cc2c(O)n(-c3ccccc3C)c(=O)c3ccccc23)cc1`, the inhibition is 48% (active).

On to `Cc1ccc(-n2c(SCC(=O)Nc3ccc([N+](=O)[O-])cc3)nc3c(c2=O)SCC3)cc1`, for which the inhibition was 36% (active).

`O=C(Nc1ccc([N+](=O)[O-])cc1Cl)c1cccc(Br)c1`: the inhibition result was “inactive”.

For `COc1cc(/C=C2\C(=O)Nc3ccc(Br)cc32)ccc1O`, the inhibition entry was “inactive”.

In the case of `COc1ccc(-c2nc3s/c(=C\C4=Cc5ccccc5OC4C)c(=O)n3n2)cc1` (stereo not drawn), the inhibition result is “inactive”.

Take `O=C(NC[C@H]1O[C@@H](CO)[C@@H](O)[C@H]1N1CCc2ccccc2C1)Nc1ccccc1`: the inhibition result was “inactive”.

Turning to `O=C(Nc1ccccc1-c1ccccc1)c1ccccc1[N+](=O)[O-]`, the inhibition entry was “inactive”.

Take `O=C(Cn1nc(-c2ccccc2)ccc1=O)NCCN1CCOCC1`: the inhibition entry was “inactive”.

For the compound `CN1CCN(C(=O)CC2(c3ccccc3Cl)CC(=O)N(C3CCCC3)C2=O)[C@@H](c2ccccc2)C1` (stereo partly drawn), the inhibition entry is “inactive”.

As for `Cn1c(=O)c2c(nc(Cl)n2CC(=O)NC(C)(C)C)n(C)c1=O`, the inhibition entry is “inactive”.

As for `CC(=O)Nc1nonc1N1C(=N)S/C(=C\c2ccc(-c3cccc(F)c3)o2)C1=O`, the inhibition entry was “inactive”.

With `COc1ccc(-c2cc(C(=O)Nc3cccnc3)c3ccccc3n2)cc1`, the inhibition result is “inactive”.

Consider `COc1ccc(OC)c(S(=O)(=O)NCCC(C)C)c1`, for which the inhibition result was “inactive”.

Take `COc1ccc(N2CN=c3s/c(=C/c4ccc([N+](=O)[O-])cc4)c(=O)n3C2)cc1`: the inhibition result was “inactive”.

`COc1ccc(N=Cc2ccc3ncccc3c2)cc1`: the inhibition result was “inactive”.

Take `CN(Cc1ccccc1)C(=O)CN(C)S(=O)(=O)c1ccc(Cl)cc1`: the inhibition entry is “inactive”.

Turning to `COc1ccc(S(=O)(=O)NC(c2ccccc2)c2ccccc2)cc1`, the inhibition result is “inactive”.

`CCC(C(=O)NCc1ccccc1Cl)c1ccccc1` (stereo not drawn): the inhibition result was “inactive”.

Consider `CC(CN1CCC(C(N)=O)CC1)c1ccccc1` (stereo not drawn), for which the inhibition result was “inactive”.

For the compound `O=C(CN1CCN(Cc2cccc(Cl)c2)C1=O)N1CCCC1`, the inhibition result was “inactive”.

Regarding `O=C(CN1CCOC1=O)NCc1cnn2ccccc12`, the inhibition result was “inactive”.

As to `O=C(CN1CCN(Cc2ccc(F)cc2)C1=O)NCC1CCCO1` (stereo not drawn), the inhibition result is “inactive”.

Consider `O=C(CCCn1cnnn1)N1CCOC(c2ccc(Cl)c(Cl)c2)C1` (stereo not drawn), for which the inhibition result is “inactive”.

Take `Cn1c(=O)c2c(nc(N3CCCCCC3)n2CC(O)COc2ccc(Cl)cc2)n(C)c1=O` (stereo not drawn): the inhibition entry is “inactive”.

Regarding `CCCc1n[nH]c(=O)n1-c1ccccc1Cl`, the inhibition entry is “inactive”.

Turning to `Cc1ccc2ncc(NC(=O)c3cccs3)c(=O)n2c1`, the inhibition was 83% (active).

In the case of `CC(C)NC(=O)c1cc2cc3ccc(Cl)cc3nc2o1`, the inhibition result was “inactive”.

As to `CCN(CC)C(=O)[C@@H]1C[C@H](n2cc(Cn3c(C)nc4ccccc43)nn2)CN1`, the inhibition entry was “inactive”.

`CC1CC(C)CN(C2CC(=O)N(c3ccc(Br)cc3Br)C2=O)C1` (stereo not drawn): the inhibition result is “inactive”.

Regarding `O=C(CN1C(=O)/C(=C\c2ccc(C(F)(F)F)cc2)Sc2ccccc21)NCc1ccco1`, the inhibition was 32% (active).

As for `Cc1nn(-c2ccccn2)c2c1C(=O)/C(=C/Nc1cccc(C(F)(F)F)c1)CC2`, the inhibition is 35% (active).

For `Cc1cccc(OCC(=O)Nc2cc(C(F)(F)F)ccc2Cl)c1`, the inhibition result is “inactive”.

For the compound `Cc1c(Cl)c([N+](=O)[O-])nn1CCCC(=O)Nc1cc(Cl)ccc1Cl`, the inhibition result is “inactive”.

Consider `Cc1cc(=O)[nH]c(SCC(=O)Nc2ccc(F)cc2)n1`, for which the inhibition result was “inactive”.

As for `Cc1cc(/C=C2/C(=O)NC(=O)N(C)C2=O)c(C)n1-c1ccc(Cl)c(Cl)c1`, the inhibition is 34% (active).

On to `O=[N+]([O-])c1cccc(-c2noc([C@@H]3C[C@@H](O)CN3Cc3ccc(C(F)(F)F)cc3)n2)c1`, for which the inhibition entry was “inactive”.

With `N#CC1=C(N)OC2=C(C(=O)CC(c3ccccc3)C2)C1c1cccs1` (stereo not drawn), the inhibition entry is “inactive”.

In the case of `O=C(c1ccccc1F)N1CCc2c(c(C(=O)N3CCOCC3)nn2CCCc2ccccc2)C1`, the inhibition result is “inactive”.

In the case of `C=CCn1c(-c2ccccc2)csc1=Nc1ccc(O)cc1`, the inhibition was 53% (active) and 41% (active).

Regarding `CCN(CC)S(=O)(=O)c1ccc(OC)c(NC(=O)c2cc(OC)c(OC)c(OC)c2)c1`, the inhibition entry is “inactive”.

Regarding `O=C(Nc1ccccc1)/C(=C/c1ccc2c(c1)OCO2)NC(=O)c1ccc(Br)o1`, the inhibition entry is “inactive”.

For `Cc1csc(SCC(=O)N2CCC(c3cc(C(C)C)n[nH]3)CC2)n1`, the inhibition entry was “inactive”.

For the compound `O=C(COc1cccc([N+](=O)[O-])c1)Nc1ccc(-c2nnc(-c3ccco3)o2)cc1`, the inhibition was 45% (active).

For the compound `Cc1cccc(C)c1OCC(=O)Nc1ccc([N+](=O)[O-])cc1`, the inhibition result was “inactive”.

Turning to `COc1ccc([N+](=O)[O-])cc1NC(=O)c1ccc(-c2ccccc2)cc1`, the inhibition entry was “inactive”.

In the case of `Cc1cc(Cl)ccc1NC(=O)COc1ccc([N+](=O)[O-])cc1`, the inhibition result was “inactive”.

For the compound `COc1ccc(S(=O)(=O)Nc2ccc(Br)cc2)cc1`, the inhibition result was “inactive”.

Turning to `O=C(CN1C(=O)C2CCCCN2C(=O)c2ccccc21)NCC1CCCO1` (stereo not drawn), the inhibition entry is “inactive”.

For the compound `N#Cc1c(SCC(=O)Nc2ccccn2)nsc1SCC(=O)Nc1ccccn1`, the inhibition result was “inactive”.

For the compound `CC(C)c1ccc(Nc2c(-c3cccs3)nc3cnccn23)cc1`, the inhibition result is “inactive”.

As to `CCCOc1ccc(CC(=O)O)cc1OC`, the inhibition result was “inactive”.

As for `Cc1ccc(N2NC(=O)/C(=C/c3ccc4c(c3)OCO4)C2=O)cc1Cl`, the inhibition entry was “inactive”.

With `COc1ccc(N2CCN(Cc3nc4c(c(=O)[nH]c(=O)n4C)n3CCCO)CC2)cc1`, the inhibition result was “inactive”.

Regarding `CCOc1ccc(NC(=O)CSc2nc3c(c(=O)n2-c2ccccc2)SCC3)cc1`, the inhibition result was “inactive”.

Regarding `Cc1ccc(N2NC(=O)/C(=C/c3cccc([N+](=O)[O-])c3)C2=O)cc1Cl`, the inhibition entry is “inactive”.

Regarding `O=c1oc2ccccc2c(O)c1C=Nc1ccc(I)cc1`, the inhibition entry is “inactive”.

`COC(=O)c1nc2n(n1)C(c1ccc(F)cc1)C1=C(CCCC1=O)N2` (stereo not drawn): the inhibition result was “inactive”.

`COc1cc(/C=C2/C(=O)N(c3ccc(Cl)c(Cl)c3)N=C2C)cc(Br)c1O`: the inhibition is 37% (active).

Take `O=C1CCCN1C1CCN(Cc2nnc(C3CC3)o2)CC1`: the inhibition entry is “inactive”.

Consider `O=[N+]([O-])c1cc(Cl)ccc1N1CCN(c2ccc([N+](=O)[O-])c3cccnc23)CC1`, for which the inhibition is 56% (active).

With `O=[N+]([O-])c1cccc(S(=O)(=O)Nc2cccnc2Cl)c1`, the inhibition entry was “inactive”.

On to `CCOc1ccc(Br)c(/C=C2\C(=O)Nc3ccc(Br)cc32)c1`, for which the inhibition is 60% (active).

In the case of `N#C/C(=C\c1cccc(F)c1)c1nc(-c2ccc3c(c2)OCO3)cs1`, the inhibition result was “inactive”.

As for `O=C1C(Nc2ccc(O)cc2)=C(n2nnc3ccccc32)C(=O)c2ccccc21`, the inhibition is 47% (active).

With `CCC1=Nc2cc(C(=O)NCCN(CC)CC)ccc2Sc2ccc(C)cc21`, the inhibition result is “inactive”.

With `O=C(Nc1nnc(-c2cccs2)o1)c1ccc(S(=O)(=O)N2CCCc3ccccc32)cc1`, the inhibition result was “inactive”.

As for `COC(=O)CNS(=O)(=O)c1ccc(OC)cc1`, the inhibition entry was “inactive”.

For `CC(C)c1ccc(NC2CCCN(C(=O)CCc3nc(-c4ccccc4)no3)C2)cc1` (stereo not drawn), the inhibition entry is “inactive”.

For `CCc1ccc(NC(=O)c2ccc(CN3CCOCC3)cc2)cc1`, the inhibition result was “inactive”.

`CC1CCc2nc(NC(=O)c3ccc(S(=O)(=O)N4CCc5ccccc54)cc3)sc2C1` (stereo not drawn): the inhibition was 30% (active).

With `COc1ccc(-c2cccc(-n3cccn3)c2)cc1C(N)=O`, the inhibition result is “inactive”.

For the compound `Cc1cccc(NC(=O)c2ccc([N+](=O)[O-])o2)c1`, the inhibition is 42% (active).

Consider `FC(F)(F)c1cccc(NCn2nnc3ccccc32)c1`, for which the inhibition entry is “inactive”.

In the case of `O=C(C(NS(=O)(=O)c1cccs1)c1ccccc1)N1CCc2ccccc21` (stereo not drawn), the inhibition result is “inactive”.

One may read the inhibition as how much of the control response was suppressed.
